Whole data set: some 68,000 sequences, median “fluorescence intensity (a.u.)” near 9,100, cut for the highest 2% near 16,000. For the sample, the highest values were picked, then their nearest neighbours and some sequences at random.
These sequences were tested against OsWRKY34 (Oryza sativa, UniProt Q0JBA9 1-250) (assay: protein-binding microarray (RPBM); PBS, 2% BSA, 51.3 ng/ul salmon testes DNA, 50 uM zinc acetate, 200 nM TF, 25 C, 1 h; high values mean tight binding). Settings: protein: recombinant; tags: N-terminal polyhistidine and DsRed monomer fusion (pET32a); label: CyDye5-dUTP incorporated in the synthesized complementary strand; 3' TTTTT single-stranded linker to array surface; dsDNA, one strand shown.
OsWRKY34, sequence (Q0JBA9 entry or part of it): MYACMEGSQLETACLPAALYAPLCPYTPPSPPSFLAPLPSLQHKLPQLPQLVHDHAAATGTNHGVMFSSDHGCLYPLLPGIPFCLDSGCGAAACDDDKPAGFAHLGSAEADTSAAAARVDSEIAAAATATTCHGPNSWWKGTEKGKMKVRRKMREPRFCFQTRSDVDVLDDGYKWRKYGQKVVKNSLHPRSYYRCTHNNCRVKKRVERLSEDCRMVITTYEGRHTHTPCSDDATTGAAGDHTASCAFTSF
In short: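 Ni–NTA purification followed expression in E. coli BL21-CodonPlus of transcription factors fused N-terminally to a polyhistidine tag and DsRed. At 200 nM in PBS with 2% BSA, salmon testes DNA and 50 µM zinc acetate, the protein was incubated for 1 h at 25 °C with a custom Agilent array that had been primer-extended with Cy5-dUTP and blocked with 2% BSA. After washing, the array was read on an Axon 4000B scanner. The binding signal is per-feature fluorescence intensity in arbitrary units.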

| Sequence | binding signal |
| --- | --- |
| TATTCACGGCTGCACTTATTTTGGGACGGAGGTAGTATTTCGGAGTCACCTAGTGCAG | 8070 fluorescence intensity (a.u.) |
| TGTTTGGTTGGGATACATGGGAATTTTGGTAGGATGGGGACGGAGTCACCTAGTGCAG | 12700 fluorescence intensity (a.u.) |
| TGTTTGACATCGTTGACTTTTTAACACATGTTTCACTGTTCGGAGTCACCTAGTGCAG | 36000 fluorescence intensity (a.u.) |
| ATTGTTCGTCGAACTTTATCATATTATTAATCATCATATACGGAGTCACCTAGTGCAG | 8960 fluorescence intensity (a.u.) |
| CACCATTGACTTTTTAGCACATGTTTGACCGTTCGTCTTACGGAGTCACCTAGTGCAG | 14800 fluorescence intensity (a.u.) |
| TATATATATATATATATATATATATAGAAATTAAGTCAAACGGAGTCACCTAGTGCAG | 8940 fluorescence intensity (a.u.) |
| TTCACCCCGCTGCTCCGACGTCCTAGCCATCGCCGCCGCCCGGAGTCACCTAGTGCAG | 8600 fluorescence intensity (a.u.) |
| GGTTGCTCAGTTGCCGACACATTTCTGCAGACCCATTTTGCGGAGTCACCTAGTGCAG | 8080 fluorescence intensity (a.u.) |
| TTTGATTTTGGTCAAAGTCAAACTACTCTAAGTTTGACTACGGAGTCACCTAGTGCAG | 13400 fluorescence intensity (a.u.) |
| GCTTGCTTTGTCACATGCAGTTTTACACCTTTTATTTCTCCGGAGTCACCTAGTGCAG | 10400 fluorescence intensity (a.u.) |
| CTGCCGCTCTGGTTCTCCAACTCTGCATACATATACCTCTCGGAGTCACCTAGTGCAG | 12000 fluorescence intensity (a.u.) |
| AAACAGAGGTTTTTCTCCTGTACATGTGTCCCATGCCAACCGGAGTCACCTAGTGCAG | 9880 fluorescence intensity (a.u.) |
| CGCATAATACTTTTACTTGCACCAATCAAGTACACGCTCTCGGAGTCACCTAGTGCAG | 9320 fluorescence intensity (a.u.) |
| GTTTCAAAATGTTTGACACCGTTGACTTTTTAGTACGTGTCGGAGTCACCTAGTGCAG | 22500 fluorescence intensity (a.u.) |
| GTTTCTTGGTCGTGGGGTCGAGGAGGTGGTGGGTGGTGGTCGGAGTCACCTAGTGCAG | 14800 fluorescence intensity (a.u.) |
| TTTTCTTGTTTGATTGACATAATGGGCCCTACATATTTTTCGGAGTCACCTAGTGCAG | 8440 fluorescence intensity (a.u.) |
| TCGATTGGGGATTGGGGATTGGGGATCAGGAGGGATGGGGCGGAGTCACCTAGTGCAG | 20900 fluorescence intensity (a.u.) |
| TCCAGTTTTGGTCTGGGTGATGTGTCATGTTCTGATTGGCCGGAGTCACCTAGTGCAG | 8180 fluorescence intensity (a.u.) |
| GGTTGTAATCTATAGGGGTCCTTGTATAGAAATATCGTTTCGGAGTCACCTAGTGCAG | 8880 fluorescence intensity (a.u.) |
| ACTTTTTATACGCAACTTTCATTGCATATATTTTACTTTTCGGAGTCACCTAGTGCAG | 9540 fluorescence intensity (a.u.) |
| AAGATATTTTCAATGTATTTTTTTATTGTTGACTTTTAAACGGAGTCACCTAGTGCAG | 9030 fluorescence intensity (a.u.) |
| CCGCTCGTCTTCCACTGCAGCCCAGCTCCCGTTCTTTCAACGGAGTCACCTAGTGCAG | 16500 fluorescence intensity (a.u.) |
| CTTCTCTTTGTTTTCTTGTTTGCTTGCTTGGTGTAAAGAACGGAGTCACCTAGTGCAG | 16100 fluorescence intensity (a.u.) |

| Sequence | binding signal |
| --- | --- |
| TGGGGCTTCTGGTGTGCTCGGTGGTGTTCGCCGCGGCGGCCGGAGTCACCTAGTGCAG | 14200 fluorescence intensity (a.u.) |
| CACCACCCAGATCTGTCTCGTCTCTGTTCTTGCCTTCGCTCGGAGTCACCTAGTGCAG | 11900 fluorescence intensity (a.u.) |
| TGTCCTTATCATCTTTGATCAAGTTTTTCTCTTTTCCTATCGGAGTCACCTAGTGCAG | 9480 fluorescence intensity (a.u.) |
| AATTCGTACTTTTTCCTTTGTGTTTTGTCTATCTTAAATTCGGAGTCACCTAGTGCAG | 14300 fluorescence intensity (a.u.) |
| CTCCTCAGCTAGTTGCTTGTCCCACACCACATCTTTCTTTCGGAGTCACCTAGTGCAG | 12900 fluorescence intensity (a.u.) |
| CGGATGGTCAAACGTTGGTCAAAAAGTCAACGGCGTCATACGGAGTCACCTAGTGCAG | 19600 fluorescence intensity (a.u.) |
| TGTCCGCCACGCTCTCGCCATCTGCCTGTACCACTAATCTCGGAGTCACCTAGTGCAG | 22500 fluorescence intensity (a.u.) |
| GTTGCTTACTACCTGGTATTAGTCATTGTGGGAGTAGTTCCGGAGTCACCTAGTGCAG | 8160 fluorescence intensity (a.u.) |
| GATGGCGTACCAAAGTACTGGTAAAAACATCTTCAGTTTTCGGAGTCACCTAGTGCAG | 22300 fluorescence intensity (a.u.) |
| GCCTATTTTTTCGTACGGAGTTGGCTTGTAGTAGTTGCATCGGAGTCACCTAGTGCAG | 8950 fluorescence intensity (a.u.) |
| GCCATTATATCTGCAGTTCTTTTCTGTGCTAAAATTTTAGCGGAGTCACCTAGTGCAG | 17100 fluorescence intensity (a.u.) |
| TTTTTCTCGGTAATTTTGTGATTGGTCTACTCCTACAAAACGGAGTCACCTAGTGCAG | 8290 fluorescence intensity (a.u.) |
| AACCAAACAACCGTTGTCTTGGCACAGCTGTCGCAACCTGCGGAGTCACCTAGTGCAG | 8200 fluorescence intensity (a.u.) |
| CTACAGCCTCACACCGTCTCTCCTGCACCAGTTCCACGGACGGAGTCACCTAGTGCAG | 9510 fluorescence intensity (a.u.) |
| TATATCCTATCTCTCACTTCACTCATATAGTGGTTAACTCCGGAGTCACCTAGTGCAG | 9570 fluorescence intensity (a.u.) |
| GAGATGCGGCACGGTTGGCTTGTTGACTTTTTCCGGCCCGCGGAGTCACCTAGTGCAG | 17500 fluorescence intensity (a.u.) |
| CCAGACAGCTTCAGTTTGCAACGTACCCAAGTAAGAAACACGGAGTCACCTAGTGCAG | 9150 fluorescence intensity (a.u.) |
| TGGGACTTTATTTGCACTGGTTTTGGGAGTTGAGGGACACCGGAGTCACCTAGTGCAG | 8550 fluorescence intensity (a.u.) |
| TTAGGGGTAGGCTAGAGATTGATTGGGGCTTATATGATAACGGAGTCACCTAGTGCAG | 19700 fluorescence intensity (a.u.) |
| CTCTTCATTTTTTTAATAGATAGCGTCGTTGACTTTTGAACGGAGTCACCTAGTGCAG | 14800 fluorescence intensity (a.u.) |
| TTATCAATATCTCTCTCTCGGCGCGTATAGCCGTCGCGCGCGGAGTCACCTAGTGCAG | 8690 fluorescence intensity (a.u.) |
| TTTTTTCTGTTTTTTTCTTTCCGTATCTTTTTCAGTTTTTCGGAGTCACCTAGTGCAG | 14200 fluorescence intensity (a.u.) |

From article PMC7819943, “Rice protein-binding microarrays: a tool to detect cis-acting elements near promoter regions in rice”
